In ChEMBL document CHEMBL4513135, “CO-ADD screening of IQOG CSIS (Spain) compounds”:
Several values for one entry are separate records, joined by “and”; a condition that tells them apart may be missing. Identical values can stand only once. Potency and affinity values are given separately.

Experiments:
Klebsiella pneumoniae = conditions: Concentration 32 ug.mL-1, ASSAY_TEST Inhibition of Bacterial Growth, detection method Absorption (OD600), MEDIA CAMHB, plate type 384well, NBS, CORNING #3640, time 18 hr
Candida albicans = conditions: 32 ug/mL
Cryptococcus neoformans = conditions: Concentration 32 ug.mL-1, ASSAY_TEST Inhibition of Fungal Growth, detection method Resazurin, Absorption (OD600-OD570), plate type 384well, NBS, CORNING #3640

For N#CC1=C(Cl)Oc2c(ccc3ccccc23)C1c1ccccc1[N+](=O)[O-] (stereo unspecified), the Inhibition (Klebsiella pneumoniae) was 5.03%, the Inhibition (Candida albicans) was 3.33% and the Inhibition (Cryptococcus neoformans) was -51.56%.

In the case of COc1ccc2cc(C3C(C(C)=O)=C(C)Oc4nc5c(c(N)c43)CCC5)c(Cl)nc2c1 (stereo unspecified), the Inhibition (Klebsiella pneumoniae) is reported as 0.03%, the Inhibition (Candida albicans) is reported as 12.4% and the Inhibition (Cryptococcus neoformans) is reported as -0.43%.

NNC(=O)C1(NC(=O)c2ccccc2)CC1c1cccc(O)c1 (stereo unspecified) gave an Inhibition (Klebsiella pneumoniae) of 19.56%, an Inhibition (Candida albicans) of 0.45% and an Inhibition (Cryptococcus neoformans) of -0.7%.

In the case of Cc1nc2c(cc1C#N)c(N)nn2C, the Inhibition (Klebsiella pneumoniae) is reported as 19.03%, the Inhibition (Candida albicans) is reported as 3.97% and the Inhibition (Cryptococcus neoformans) is reported as -10.85%.

In the case of CC(=O)Nc1n[nH]c2nc(N)c(C#N)c(-c3ccccc3)c12, the Inhibition (Klebsiella pneumoniae) is reported as 17.23%, the Inhibition (Candida albicans) is reported as 3.09% and the Inhibition (Cryptococcus neoformans) is reported as -57.93%.

With COc1ccc2nc(Cl)c(C=O)cc2c1 the Inhibition (Klebsiella pneumoniae; 32 ug/mL) was -0.34% and -2.5%, the Inhibition (Candida albicans) was 7.25% and 8.8% and the Inhibition (Cryptococcus neoformans; 32 ug/mL) was -8.56% and -8.89%.

Molecule O=C(O)c1c[nH]c2ccccc12 has an Inhibition (Klebsiella pneumoniae) of -9.13%, an Inhibition (Candida albicans) of 6.48% and an Inhibition (Cryptococcus neoformans) of -9.05%.

With CCOC(=O)c1cc2cc(OC(=O)Oc3ccc([N+](=O)[O-])cc3)ccc2[nH]1 the Inhibition (Klebsiella pneumoniae) was 0.96%, the Inhibition (Candida albicans) was 0.86% and the Inhibition (Cryptococcus neoformans) was -63.93%.

Work on Cn1c(CNNC(=O)c2ccco2)cc2ccccc21 yielded an Inhibition (Klebsiella pneumoniae) of -22.42%, an Inhibition (Candida albicans) of 1.4% and an Inhibition (Cryptococcus neoformans) of -3.17%.

Cn1ccnc1C1C2=C(CC(C)(C)CC2=O)Oc2nc3c(c(N)c21)CCCC3 (stereo unspecified) gave an Inhibition (Klebsiella pneumoniae) of 9.51%, an Inhibition (Candida albicans) of 1.3% and an Inhibition (Cryptococcus neoformans) of -60.42%.

Molecule COc1nc(Cl)c(C#N)c(-c2ccccc2)c1C#N has an Inhibition (Klebsiella pneumoniae) of 0.27%, an Inhibition (Candida albicans) of 31.9% and an Inhibition (Cryptococcus neoformans) of -41.05%.

CCOC(=O)c1cc2cc(OCc3ccccc3)ccc2[nH]1 gave an Inhibition (Klebsiella pneumoniae) of 6.66%, an Inhibition (Candida albicans) of 1.86% and an Inhibition (Cryptococcus neoformans) of -3.27%.

Nc1ccccc1C(=O)N/N=C/c1c[nH]c2ccccc12 gave an Inhibition (Klebsiella pneumoniae) of 18.84%, an Inhibition (Candida albicans) of -0.37% and an Inhibition (Cryptococcus neoformans) of 0.1%.

Work on COc1ccc(C2c3c(nc4c(c3N)CCCC4)Oc3ccc4ccccc4c32)cc1 (stereo unspecified) yielded an Inhibition (Klebsiella pneumoniae) of 8.01%, an Inhibition (Candida albicans) of 0.67% and an Inhibition (Cryptococcus neoformans) of 1.85%.

In the case of C=C1CN(C)c2ncc(C#N)c(=N)n21, the Inhibition (Klebsiella pneumoniae) is reported as 0.03%, the Inhibition (Candida albicans) is reported as 0.69% and the Inhibition (Cryptococcus neoformans) is reported as -57.29%.

For O=C(NNCCc1ccccc1)c1cc2ccccc2[nH]1, the Inhibition (Klebsiella pneumoniae) was 0.93%, the Inhibition (Candida albicans) was -1.59% and the Inhibition (Cryptococcus neoformans) was -3.77%.

In the case of C#CCNc1nc(NC2CCN(Cc3ccccc3)CC2)c(C#N)c(-c2ccccc2)c1C#N, the Inhibition (Klebsiella pneumoniae) is reported as -8.37%, the Inhibition (Candida albicans) is reported as 5.21% and the Inhibition (Cryptococcus neoformans) is reported as -52.49%.

CN(C)c1nc(N)c(C#N)cc1C#N was tested, and the Inhibition (Klebsiella pneumoniae) was 27.85%, the Inhibition (Candida albicans) was 0.31% and the Inhibition (Cryptococcus neoformans) was -5.23%.

C#CCN1CCc2nc3nc(N4CCCC4)c(C#N)cc3c(N)c2C1 showed an Inhibition (Klebsiella pneumoniae) of 10.68%, an Inhibition (Candida albicans) of 1.92% and an Inhibition (Cryptococcus neoformans) of -92.31%.

In the case of COc1ccc(-c2cc(-c3cc4ccc(F)cc4nc3Cl)cc(=O)[nH]2)cc1, the Inhibition (Klebsiella pneumoniae) is reported as -16.09%, the Inhibition (Candida albicans) is reported as 1.94% and the Inhibition (Cryptococcus neoformans) is reported as -21.89%.

Molecule CCOc1nc(N)c(C#N)cc1C#N has an Inhibition (Klebsiella pneumoniae) of 12.55%, an Inhibition (Candida albicans) of 44.3% and an Inhibition (Cryptococcus neoformans) of -83.12%.

In the case of O=Cc1cc2ccccc2nc1Cl, the Inhibition (Klebsiella pneumoniae) is reported as -2.74%, the Inhibition (Candida albicans) is reported as 7.94% and the Inhibition (Cryptococcus neoformans) is reported as -7.31%.

COc1ccc(C2c3c(ccc4ccccc34)OC(=NBr)C2(Br)C#N)cc1OC (stereo unspecified) was tested, and the Inhibition (Klebsiella pneumoniae) was 4.11%, the Inhibition (Candida albicans) was 18% and the Inhibition (Cryptococcus neoformans) was -72.67%.

Work on Cl.OCC1CCN(Cc2ccccc2)CC1 yielded an Inhibition (Klebsiella pneumoniae) of 15.06%, an Inhibition (Candida albicans) of 1.47% and an Inhibition (Cryptococcus neoformans) of -2.26%.

In the case of c1ccc(COc2ccc3[nH]ccc3c2)cc1, the Inhibition (Klebsiella pneumoniae) is reported as 11.46%, the Inhibition (Candida albicans) is reported as -1.1% and the Inhibition (Cryptococcus neoformans) is reported as -1.93%.

For CC(=O)n1cc(/C=C2\N=C(c3ccccc3)OC2=O)c2ccccc21, the Inhibition (Klebsiella pneumoniae) was 0.98%, the Inhibition (Candida albicans) was 1.66% and the Inhibition (Cryptococcus neoformans) was -2.55%.

Molecule COc1ccccc1C1c2c(ccc3ccccc23)OC(=N)C1(Br)C#N (stereo unspecified) has an Inhibition (Klebsiella pneumoniae) of 13.77%, an Inhibition (Candida albicans) of 5.01% and an Inhibition (Cryptococcus neoformans) of -63.67%.

For C#CCN(C)c1nc(NCCC2CCN(Cc3ccccc3)CC2)c(C#N)cc1C#N.Cl, the Inhibition (Klebsiella pneumoniae) was 3.63%, the Inhibition (Candida albicans) was -0.31% and the Inhibition (Cryptococcus neoformans) was 0.75%.

With N#CC1(Br)C(=NBr)Oc2ccc3ccccc3c2C1c1ccccc1 (stereo unspecified) the Inhibition (Klebsiella pneumoniae) was -3%, the Inhibition (Candida albicans) was 3.44% and the Inhibition (Cryptococcus neoformans) was -1.83%.

In the case of Cn1cc(/C=C2\NC(=S)NC2=O)c2ccccc21, the Inhibition (Klebsiella pneumoniae) is reported as 6.37%, the Inhibition (Candida albicans) is reported as -0.01% and the Inhibition (Cryptococcus neoformans) is reported as -4.32%.

For CCOC(=O)C1=C(C)NC(N)=C(C#N)C1c1ccc([N+](=O)[O-])cc1 (stereo unspecified), the Inhibition (Klebsiella pneumoniae) was 14.21%, the Inhibition (Candida albicans) was 2.04% and the Inhibition (Cryptococcus neoformans) was -47.11%.

For Cn1ccnc1C1C(C#N)=C(N)Oc2c1ccc1cccnc21 (stereo unspecified), the Inhibition (Klebsiella pneumoniae) was 9.74%, the Inhibition (Candida albicans) was 0.91% and the Inhibition (Cryptococcus neoformans) was -53.28%.

For Cl.ClCCCN1CCCCC1, the Inhibition (Klebsiella pneumoniae) was 13.52%, the Inhibition (Candida albicans) was 1.17% and the Inhibition (Cryptococcus neoformans) was -10.65%.

Molecule CCOC(=O)c1c(C)nc2nc3c(c(N)c2c1-c1ccccc1OC)CCCCC3 has an Inhibition (Klebsiella pneumoniae) of 0.86%, an Inhibition (Candida albicans) of -0.21% and an Inhibition (Cryptococcus neoformans) of -93.54%.

C#CCN(C)c1cc(Cl)nc(N)n1 showed an Inhibition (Klebsiella pneumoniae) of 16.87%, an Inhibition (Candida albicans) of 11.4% and an Inhibition (Cryptococcus neoformans) of -46.13%.

C/C(Cc1ccccc1)=N/NC(=O)c1c[nH]c2ccc(O)cc12 gave an Inhibition (Klebsiella pneumoniae) of 5.8%, an Inhibition (Candida albicans) of 0.37% and an Inhibition (Cryptococcus neoformans) of 4.37%.

O=C(NNC(Cc1ccccc1)Cc1ccccc1)c1cc2ccccc2[nH]1 was tested, and the Inhibition (Klebsiella pneumoniae) was 6.36%, the Inhibition (Candida albicans) was -2.25% and the Inhibition (Cryptococcus neoformans) was -1.71%.
